Experimental data: PubChem BioAssay (EPA / NIEHS)
Records with an inconclusive call do not appear. Active and inactive are the calls of the source. How the source made its calls, unless noted: active means hit-call score of the fitted dose curve at least 0.9, where 1 is the maximum; inactive means score below 0.9.

Experiments:
THRA (gene 7067) = THRA (gene 7067) (UniProt P10827); test: TOX21_TRA_COA_Agonist_Followup_ratio: Tox21 Thyroid Hormone Receptor alpha Agonism through Coactivator Recruitment Follow-Up Assay, Ratio (AID 2283948)
How it was run: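 Follow-up specificity assay in which TRα ligand-binding domain, expressed as a GST fusion, recruits a fluorescein-labelled SRC-2 peptide. Energy transfer from a terbium anti-GST antibody gives the acceptor/donor ratio, fitted upward relative to DMSO.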

THRB (gene 7068) [1] = target: THRB (gene 7068) (UniProt P10828); test: TOX21_TRB_COA_Agonist_Followup_ratio: Tox21 Thyroid Hormone Receptor beta Agonism through Coactivator Recruitment Follow-Up Assay, Ratio (AID 2283963)
How it was run: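 First, the GST-fused TRβ ligand-binding domain (5.0 nM) was incubated with test compound in 0.10% BSA. Next, fluorescein-tagged SRC-2 peptide (200 nM) and terbium anti-GST antibody (2 nM) were added. Finally, TR-FRET emission ratios were normalized against DMSO and T3 controls.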

[2] = target: Retinoic acid receptor RXR-alpha (Homo sapiens) (UniProt P19793); test: TOX21_TR_RXR_BLA_Agonist_Followup_ratio: Tox21 Thyroid Hormone Receptor beta Retinoid X Receptor alpha (RXRa) Agonism Beta-lactamase (BLA) Follow-Up Assay, Ratio (AID 2283968; active means hit-call score of the fitted dose curve at least 0.9, where 1 is the maximum)
How it was run: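 HEK293T RXRa-bla, qHTS; cpd 11-pt conc. in triplicate, 16 h 37C/5% CO2; CCF4-AM 2 h RT; ratio 460:530 nm; agonist direction vs DMSO; 9-cis retinoic acid as positive control.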

[3] = CCTE_Harrill_HTTr_Viability_DMEM_6hr: (Pilot) CCTE's 6-hour Cell Viability Assessment for the High-Throughput Transcriptomics (HTTr) Platform, in MCF-7 cells cultured in DMEM + 10% fetal bovine serum, Harrill Lab (AID 2283973)
How it was run: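 MCF-7 cells in DMEM + 10% FBS, eight-point dilution series, 6 h exposure. Membrane integrity by propidium iodide exclusion with high-content imaging; bidirectional fit versus DMSO.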

[4] = CCTE_Harrill_HTTr_Viability_DMEM_12hr: (Pilot) CCTE's 12-hour Cell Viability Assessment for the High-Throughput Transcriptomics (HTTr) Platform, in MCF-7 cells cultured in DMEM + 10% fetal bovine serum, Harrill Lab (AID 2283974)
How it was run: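 MCF-7 cells in DMEM + 10% FBS exposed 12 h to an eight-point dilution series; membrane integrity scored by propidium iodide exclusion with high-content imaging, bidirectional fitting versus DMSO.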

[5] = CCTE_Harrill_HTTr_Viability_DMEM_24hr: (Pilot) CCTE's 24-hour Cell Viability Assessment for the High-Throughput Transcriptomics (HTTr) Platform, in MCF-7 cells cultured in DMEM + 10% fetal bovine serum, Harrill Lab (AID 2283975)
How it was run: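 MCF-7 cells in DMEM with 10% FBS exposed for 24 hours to an eight-point dilution series. Membrane integrity by propidium iodide exclusion with high content imaging; bidirectional fit against DMSO.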

[6] = CCTE_Harrill_HTTr_Viability_PRF_DMEM_6hr: (Pilot) CCTE's 6-hour Cell Viability Assessment for the High-Throughput Transcriptomics (HTTr) Platform, in MCF-7 cells cultured phenol red-free DMEM + 10% charcoal-stripped fetal bovine serum, Harrill Lab (AID 2283976)
Excerpt: This is a cell-based assay that evaluates cell viability using high content imaging to evaluate membrane integrity using propidium iodide dye exclusion in a 384 well format.One of seven assay components measured from the CCTE_Harrill_HTTr_Viability assay. This was part of a pilot experiment. This is a cell-based assay that evaluates cell viability in MCF-7 cells cultured in phenol red-free DMEM + 10% charcoal-stripped fetal bovine serum. High content imaging is used to evaluate membrane integrity using propidium iodide dye exclusion. Measurements are taken at 6 hours after chemical dosing in 384-well format.The assay component endpoint CCTE_Harrill_HTTr_Viability_PRF_DMEM_6hr was analyzed with bidirectional fitting relation to DMSO as the negative control and baseline of activity. Using a type of viability reporter to understand changes in cytotoxicity, gain-of-signal activity can be used to evaluate membrane integrity using propidium iodide dye exclusion. To generalize the intended target to other relatable targets, this assay endpoint is annotated to cell cycle, where the subfamily is cytotoxicity.
Chemicals were tested in MCF7 cells in an eight point dilution series with a six hour exposure duration.

THRB (gene 7068) [7] = target: THRB (gene 7068) (UniProt P10828); test: TOX21_TRB_BLA_Antagonist_Followup_ratio: Tox21 Thyroid Hormone Receptor beta Antagonism Beta-lactamase (BLA) Follow-Up Assay, Ratio (AID 2283958; active means hit-call score of the fitted dose curve at least 0.9, where 1 is the maximum)
How it was run: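 HEK293T TRb-bla (GAL4 DBD + hTRβ LBD), 2% cs-FBS phenol red-free DMEM, 5 h attach; cpds 11-pt triplicate, 18 h 37C; CCF4-AM 2 h RT; 460/530 ratio vs DMSO; CellTiter-Glo viability same wells.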

[8] = TOX21_TRB_BLA_Antagonist_Followup_viability: Viability Assessment in the Tox21 Thyroid Hormone Receptor beta Antagonism Beta-lactamase (BLA) Follow-Up Assay (AID 2283961; active means hit-call score of the fitted dose curve at least 0.9, where 1 is the maximum)
How it was run: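 TRβ-bla HEK293T (human TRβ LBD fused to GAL4 DBD), 3,000 cells/well, 2% charcoal-stripped FBS, phenol red-free medium; 18 h compound exposure, 37C; CellTiter-Glo 30 min RT; luminescence, loss-of-signal readout.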

THRB (gene 7068) [9] = target: THRB (gene 7068) (UniProt P10828); test: TOX21_TRB_COA_Antagonist_Followup_ratio: Tox21 Thyroid Hormone Receptor beta Antagonism through Coactivator Recruitment Follow-Up Assay, Ratio (AID 2283967; active means hit-call score of the fitted dose curve at least 0.9, where 1 is the maximum)
How it was run: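 Test compound was incubated with 5.0 nM GST-TRβ LBD in 0.10% BSA. Then 200 nM fluorescein-SRC-2 peptide and 2 nM terbium anti-GST antibody were added. TR-FRET (520:495 nm) was measured and normalized to DMSO and T3 controls.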

Measured: AC50

THRB (gene 7068), sequence (P10828 whole entry, looked up, the tested form may be a part): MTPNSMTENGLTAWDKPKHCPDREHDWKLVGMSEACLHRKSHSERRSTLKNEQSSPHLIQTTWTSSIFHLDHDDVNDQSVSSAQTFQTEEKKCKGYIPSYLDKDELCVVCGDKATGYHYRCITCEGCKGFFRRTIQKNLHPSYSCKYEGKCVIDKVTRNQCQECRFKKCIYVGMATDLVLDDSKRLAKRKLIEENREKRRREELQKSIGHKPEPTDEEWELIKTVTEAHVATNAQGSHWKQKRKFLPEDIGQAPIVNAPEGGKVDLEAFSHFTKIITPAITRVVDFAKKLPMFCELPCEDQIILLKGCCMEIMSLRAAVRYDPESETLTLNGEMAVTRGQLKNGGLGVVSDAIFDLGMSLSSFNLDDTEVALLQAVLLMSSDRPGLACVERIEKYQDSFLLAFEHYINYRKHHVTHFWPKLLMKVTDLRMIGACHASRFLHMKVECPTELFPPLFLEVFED
Retinoic acid receptor RXR-alpha (Homo sapiens), sequence (P19793 whole entry, looked up): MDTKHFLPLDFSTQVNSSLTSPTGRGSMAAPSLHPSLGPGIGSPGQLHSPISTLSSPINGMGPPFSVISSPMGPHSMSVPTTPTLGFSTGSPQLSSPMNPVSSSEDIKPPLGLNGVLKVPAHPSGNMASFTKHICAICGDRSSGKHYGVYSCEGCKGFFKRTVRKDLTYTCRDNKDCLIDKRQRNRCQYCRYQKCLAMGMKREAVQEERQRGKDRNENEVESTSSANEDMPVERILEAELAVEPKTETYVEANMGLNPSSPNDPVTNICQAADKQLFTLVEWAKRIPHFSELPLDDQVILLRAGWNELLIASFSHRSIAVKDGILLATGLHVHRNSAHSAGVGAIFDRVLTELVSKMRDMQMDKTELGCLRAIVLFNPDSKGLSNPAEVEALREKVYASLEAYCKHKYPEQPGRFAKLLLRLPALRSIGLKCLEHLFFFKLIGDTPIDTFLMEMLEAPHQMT
THRA (gene 7067), sequence (P10827 whole entry, looked up, the tested form may be a part): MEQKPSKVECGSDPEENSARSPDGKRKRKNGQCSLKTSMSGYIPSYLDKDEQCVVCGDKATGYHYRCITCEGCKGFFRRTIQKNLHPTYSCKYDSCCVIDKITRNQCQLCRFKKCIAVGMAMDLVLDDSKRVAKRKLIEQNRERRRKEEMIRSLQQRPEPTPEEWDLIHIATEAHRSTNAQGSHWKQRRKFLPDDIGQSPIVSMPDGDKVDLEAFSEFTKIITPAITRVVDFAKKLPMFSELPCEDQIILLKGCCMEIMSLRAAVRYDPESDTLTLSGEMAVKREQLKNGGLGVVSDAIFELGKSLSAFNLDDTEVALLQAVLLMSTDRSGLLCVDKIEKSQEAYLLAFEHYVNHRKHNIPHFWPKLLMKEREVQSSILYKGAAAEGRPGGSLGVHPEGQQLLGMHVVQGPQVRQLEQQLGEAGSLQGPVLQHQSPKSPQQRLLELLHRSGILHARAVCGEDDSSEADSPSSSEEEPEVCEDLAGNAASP

Cc1occc(=O)c1O
inactive: THRA (gene 7067) | THRB (gene 7068) [1] | [2]

CC(=O)O[C@]1(C(C)=O)CC[C@H]2[C@@H]3C=C(Cl)C4=CC(=O)[C@@H]5C[C@@H]5[C@]4(C)[C@H]3CC[C@@]21C
inactive: [3] | [4] | [5] | [6]

Nc1nc(Cl)nc2c1ncn2[C@H]1C[C@H](O)[C@@H](CO)O1
inactive: THRB (gene 7068) [7] | [8] | THRB (gene 7068) [9] | [3] | [4] | [5] | [6]

CCN(CC)CCOc1ccc(C(=C(Cl)c2ccccc2)c2ccccc2)cc1
active: [3] 82.4 µM | [4] 65.3 µM | [5] 54.8 µM | [6] 70 µM

CC(C)OC(=O)C(C)(C)Oc1ccc(C(=O)c2ccc(Cl)cc2)cc1
inactive: [3] | [4] | [5] | [6]

Cc1c(C)c2c(c(C)c1O)CCC(C)(COc1ccc(CC3SC(=O)NC3=O)cc1)O2 (stereo not given)
inactive: [3] | [4] | [5] | [6]

COC(=O)[C@H]1[C@H]2C[C@@H]3c4[nH]c5cc(OC)ccc5c4CCN3C[C@H]2C[C@@H](OC(=O)c2cc(OC)c(OC)c(OC)c2)[C@@H]1OC
inactive: [3] | [4] | [5] | [6]
